Among the data in PubChem BioAssay (Tox21) are outcome and Potency values, retold here.

Inconclusive results are not listed. A structure can be active in one record and inactive in another. Activity calls are given as the source filed them. Unless noted, calls come from the whole dose curve; as a rule, active = well fitted curve in the direction sought with a large enough effect in the repeat runs; inconclusive = weak or mixed curves; inactive = no such curve, though single readings can be large; an effect the other way counts as inactive or inconclusive.

Test [1] is described as follows: qHTS assay to identify small molecule antagonists of the glucocorticoid receptor (GR) signaling pathway - cell viability counter screen (AID 720693). Note: nearly all actives have a fitted effect of over 55% in size.
The nature of test [2]: qHTS assay for identifying genotoxic compounds that show differential cytotoxicity against isogenic chicken DT40 cell lines with known DNA damage response pathways - wild type cell line (AID 743012). Note: nearly all actives have a fitted effect of over 60% in size. Note: potency is the fitted concentration of half-maximal effect. The essentials: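 Using parental DT40 (300 cells/well), compounds delivered in DMSO incubate 40 h at 37 C/5% CO2. CellTiter-Glo reagent then stands 30 min at room temperature, and luminescence gives cell viability.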

A short description of test [3]: qHTS assay for identifying genotoxic compounds that show differential cytotoxicity against isogenic chicken DT40 cell lines with known DNA damage response pathways - Rev3 mutant cell line (AID 743014; note: nearly all actives have a fitted effect of over 55% in size; note: potency is the fitted concentration of half-maximal effect). (qHTS replaces the single test concentration by a dilution series.)
Test [4] can be described thus: qHTS assay for identifying genotoxic compounds that show differential cytotoxicity against isogenic chicken DT40 cell lines with known DNA damage response pathways - Rad54/Ku70 mutant cell line (AID 743015). Note: nearly all actives have a fitted effect of over 60% in size. Note: potency is the fitted concentration of half-maximal effect.
A short description of test [5]: qHTS assay to identify small molecule antagonists of the androgen receptor (AR) signaling pathway - cell viability counter screen (AID 743033; note: nearly all actives have a fitted effect of over 45% in size).
A short description of test [6]: qHTS assay to identify small molecule antagonists of the androgen receptor (AR) signaling pathway using the MDA cell line - cell viability counter screen (AID 743041; note: nearly all actives have a fitted effect of over 45% in size). The essentials:
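Same-well cytotoxicity was assessed by CellTiter-Fluor in MDA-kb2 AR-luc cells after 16 h of compound treatment under R1881 agonism.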

Test [7] can be described thus: qHTS assay to identify small molecule antagonists of the thyroid receptor (TR) signaling pathway - cell viability counter screen (AID 743064). Note: nearly all actives have a fitted effect of over 50% in size. The essentials: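 Counter screen for cytotoxicity: compound plus T3 (1 nM final) on GH3.TRE-Luc cells, 23.5 h at 37 °C, then fluorescence viability readout with CellTiter-Fluor.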
Test [8] can be described thus: qHTS assay to identify small molecule antagonists of the thyroid receptor (TR) signaling pathway (AID 743065). Note: series mostly up to about 70 µM; nearly all actives have a fitted effect of over 55% in size. The method, boiled down:
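GH3.TRE-Luc rat pituitary cells (two TREs driving luciferase) were dosed with compound, then stimulated with 1 nM T3 (final) for 23.5 h at 37 C. ONE-Glo luminescence was the read-out, with CellTiter-Fluor fluorescence as the cytotoxicity counter-screen.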

Test [9] deals with thyroid hormone receptor (rat, GH3 cells). As to the kind of experiment: qHTS assay to identify small molecule agonists of the thyroid receptor (TR) signaling pathway (AID 743066; calls by dose curve).
The target of test [10] is Estrogen receptor (Homo sapiens) (UniProt P03372). As to the kind of experiment: qHTS assay to identify small molecule antagonists of the estrogen receptor alpha (ER-alpha) signaling pathway (AID 743069; active = well fitted curve in the direction sought with a large enough effect in the signal ratio in the repeat runs, not every such curve was filed as active; the % refers to the signal ratio). The essentials:
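Reporter cells (ER-alpha-bla, HEK293 background) are conditioned overnight in stripped-serum medium (2% charcoal-stripped FBS). Compound and 17beta-estradiol exposure runs 18 hr at 37C, 5% CO2.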

Test [11] in a line: qHTS assay to identify small molecule antagonists of the estrogen receptor alpha (ER-alpha) signaling pathway - cell viability counter screen (AID 743074; calls by dose curve;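 note: HEK293 cells carrying ER-alpha-UAS-bla reporter stimulated with 17beta-estradiol; nearly all actives have a fitted effect of over 45% in size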).
Test [12] addresses Estrogen receptor (Homo sapiens) (UniProt P03372). As to the kind of experiment: qHTS assay to identify small molecule agonists of the estrogen receptor alpha (ER-alpha) signaling pathway (AID 743075; calls by dose curve;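 note: HEK293 GripTite cells with ER-alpha and UAS-driven beta-lactamase reporter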).
Test [13] shares this target. As to the kind of experiment: qHTS assay to identify small molecule agonists of the estrogen receptor alpha (ER-alpha) signaling pathway using the BG1 cell line (AID 743079). Note: nearly all actives have a fitted effect of over 20% in size. Note: potency is the fitted concentration of half-maximal effect.
A short description of test [14]: qHTS assay to identify small molecule antagonists of the estrogen receptor alpha (ER-alpha) signaling pathway using the BG1 cell line (AID 743080; calls by dose curve;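 note: BG1 cells stimulated with 17beta-estradiol alongside compound; series mostly up to about 70 µM; nearly all actives have a fitted effect of over 25% in size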). The method, boiled down:
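Luciferase inhibition measured with ONE-Glo after 30 min at RT in BG1Luc4E2 cells given test compounds and 17beta-estradiol for 21.5 h at 37 C; CellTiter-Fluor viability read in the same wells beforehand.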

Test [15] in a line: qHTS assay to identify small molecule antagonists of the estrogen receptor alpha (ER-alpha) signaling pathway using the BG1 cell line - cell viability counter screen (AID 743081).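 Note: compound given together with 17beta-estradiol as the ER stimulus; series mostly up to about 70 µM; nearly all actives have a fitted effect of over 45% in size.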
In test [16] the target is Aromatase (Homo sapiens) (UniProt P11511). As to the kind of experiment: qHTS assay to identify aromatase inhibitors (AID 743083). Note: series mostly up to about 70 µM; nearly all actives have a fitted effect of over 55% in size.
Sequence of Aromatase (Homo sapiens) (P11511 whole entry, looked up): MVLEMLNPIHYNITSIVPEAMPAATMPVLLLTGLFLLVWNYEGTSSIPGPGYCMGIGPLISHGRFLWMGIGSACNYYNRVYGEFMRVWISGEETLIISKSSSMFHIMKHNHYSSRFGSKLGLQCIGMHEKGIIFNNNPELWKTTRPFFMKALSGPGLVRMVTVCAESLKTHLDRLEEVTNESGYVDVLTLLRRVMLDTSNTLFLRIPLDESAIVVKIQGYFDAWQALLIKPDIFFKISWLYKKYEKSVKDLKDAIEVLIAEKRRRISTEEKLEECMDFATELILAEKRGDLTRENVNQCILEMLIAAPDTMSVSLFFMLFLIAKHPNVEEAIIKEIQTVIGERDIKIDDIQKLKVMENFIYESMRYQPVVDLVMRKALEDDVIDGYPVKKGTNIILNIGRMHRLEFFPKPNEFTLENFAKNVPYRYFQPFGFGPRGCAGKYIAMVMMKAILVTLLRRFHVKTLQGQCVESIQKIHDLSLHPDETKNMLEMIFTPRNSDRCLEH

Sequence of Estrogen receptor (Homo sapiens) (P03372 whole entry, looked up): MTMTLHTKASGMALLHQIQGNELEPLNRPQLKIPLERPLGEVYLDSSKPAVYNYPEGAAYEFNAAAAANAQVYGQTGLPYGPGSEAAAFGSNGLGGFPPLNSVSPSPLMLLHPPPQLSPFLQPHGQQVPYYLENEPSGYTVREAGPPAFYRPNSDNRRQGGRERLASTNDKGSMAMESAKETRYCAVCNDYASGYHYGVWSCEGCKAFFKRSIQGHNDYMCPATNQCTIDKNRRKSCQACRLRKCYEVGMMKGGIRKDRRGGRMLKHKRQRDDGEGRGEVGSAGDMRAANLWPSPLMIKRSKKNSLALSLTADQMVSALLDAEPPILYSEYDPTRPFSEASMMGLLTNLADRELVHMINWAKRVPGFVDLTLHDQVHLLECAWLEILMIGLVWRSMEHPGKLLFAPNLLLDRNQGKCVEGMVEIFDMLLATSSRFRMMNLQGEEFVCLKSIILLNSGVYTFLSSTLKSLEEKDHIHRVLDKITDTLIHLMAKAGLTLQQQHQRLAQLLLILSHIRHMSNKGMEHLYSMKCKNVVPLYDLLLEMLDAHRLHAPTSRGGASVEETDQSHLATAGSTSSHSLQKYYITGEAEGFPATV

For the molecule `Nc1nnnn1-c1ccccc1`, the molecule was classed as inactive in test [1], in test [5], in test [9], in test [10], in test [11] and in test [14]. Also, in test [16], the call was inactive. Moreover, the Potency entry in test [2], in [3], in test [4], in [6], in [7] and in test [8] was “inactive” each time. Also, the Potency entry in test [12], in test [13] and in [15] was “inactive” throughout.
As for `C=CCCCC`, the outcome in test [1], in [5], in test [9], in [10], in test [11] and in [14] was inactive. The molecule was called inactive in test [16]. Further, the Potency result in test [2], in test [3], in test [4], in test [6], in test [7] and in test [8] was “inactive” in each case. The Potency entry in [12] and in [15] was “inactive” throughout.
In the case of `C[C@]12CCC(=O)C=C1CC[C@H]1[C@@H]3CC[C@](O)(C(=O)CO)[C@@]3(C)C[C@H](O)[C@@]12F`, the result in [1], in test [5], in test [9], in test [11] and in [16] was inactive. Moreover, the Potency in [2] was 23.7 µM (active); in test [3], 11.9 µM (active); in test [4], 21.1 µM (active); in [13] it was 4.73 µM (active) and inactive. The Potency result in test [6], in [7], in test [8], in test [12] and in [15] was “inactive” each time.
Turning to `CCOC(=O)CC1(C)OCC(C)O1` (stereo not given), the outcome in [1], in test [5], in [9], in [11], in test [14] and in test [16] was inactive. For the same molecule, the Potency result in [2], in [3], in test [4], in test [6], in test [7] and in test [8] was “inactive” in each case. Besides, the Potency result in test [12], in test [13] and in test [15] was “inactive” each time.
Regarding `O=C(O)c1cc2ccccc2nc1C(=O)O`, the molecule was called inactive in test [1], in test [5], in [9], in test [10], in [11] and in test [14]. In [16], the result was inactive. For the same molecule, the Potency result in test [2], in test [3], in test [4], in [6], in test [7] and in [8] was “inactive” throughout. In addition, the Potency result in test [12] and in [15] was “inactive” each time.
Regarding `Cc1ccc2c(c1)C(=O)c1ccccc1C2=O`, the molecule was classed as inactive in [1], in [5], in [9], in [11] and in test [16]. For the same molecule, the Potency in test [2] is 48.4 µM (active); in test [3], 54.3 µM (active); in test [4], 60.9 µM (active); in [13] it was 34.2 µM (active). In addition, the Potency result in test [6], in [7], in test [8], in test [12] and in test [15] was “inactive” in each case.
With `NCCOCCN`, the molecule was called inactive in [1], in [5], in test [9], in [10], in [11] and in [14]. The molecule was called inactive in [16]. Further, the Potency result in [2], in [3], in [4], in test [6], in test [7] and in [8] was “inactive” each time. Also, the Potency entry in [12], in test [13] and in test [15] was “inactive” throughout.
For `CCCCOC(=O)C(C)O` (stereo not given), the molecule was called inactive in [1], in test [5], in test [9], in test [10], in test [11] and in [14]. The call in test [16] was inactive. Also, the Potency result in test [2], in [3], in test [4], in test [6], in test [7] and in test [8] was “inactive” each time. In addition, the Potency result in [12], in test [13] and in test [15] was “inactive” throughout.
For `Cc1cc(C)c(C(=O)O)c(C)c1`, the result in [1], in [5], in test [9], in test [11], in test [14] and in [16] was inactive. Moreover, the Potency result in [2], in [3], in test [4], in test [6], in test [7] and in test [8] was “inactive” in each case. The Potency entry in test [12], in test [13] and in test [15] was “inactive” in each case.
For the molecule `C[C@@H](O)C(=O)O`, the outcome in [1], in [5], in test [9], in test [10], in test [11] and in [14] was inactive. Further, in [16], the call was inactive. The Potency result in test [2], in test [3], in [4], in test [6], in [7] and in test [8] was “inactive” throughout. For the same molecule, the Potency result in test [12] and in test [15] was “inactive” each time. For the same molecule, the Potency in test [13] was 48 µM (active).
As to `CCCCOCC(C)O` (stereo not given), the outcome in test [1], in test [5], in [9], in test [11], in [14] and in [16] was inactive. In addition, the Potency result in [2], in test [3], in [4], in test [6], in test [7] and in test [8] was “inactive” in each case. Besides, the Potency result in test [12], in [13] and in test [15] was “inactive” in each case.
As to `CN(C)CC/C=C1/c2ccccc2COc2ccc(CC(=O)O)cc21`, the call in [1], in [5], in test [9] and in test [11] was inactive. Also, the Potency result in test [2], in test [3], in test [4], in test [6], in test [7] and in [8] was “inactive” each time. Also, the Potency entry in [15] was “inactive”.
In the case of `CC(=O)OCC(=O)Nc1cc(C#N)cc(NC(=O)COC(C)=O)c1Cl`, the molecule was called inactive in test [1], in [5], in test [9], in [10], in test [11] and in [14]. Further, the molecule was called inactive in test [16]. Further, the Potency result in [2], in [3], in [4], in test [6], in test [7] and in test [8] was “inactive” in each case. In addition, the Potency entry in test [12] and in test [13] was “inactive” in each case.
With `O=C1CCC(=O)N1Cl`, the call in test [1], in test [5], in test [9], in [11], in test [14] and in [16] was inactive. Also, the Potency result in test [2], in test [3], in test [4], in [6], in [7] and in test [8] was “inactive” throughout. The Potency result in test [12], in test [13] and in test [15] was “inactive” throughout.
Consider `CC(C)CO`, for which the result in test [1], in [5], in [9], in test [11], in [14] and in test [16] was inactive. The Potency entry in test [2], in test [3], in test [4], in test [6], in test [7] and in test [8] was “inactive” throughout. Further, the Potency result in test [12], in test [13] and in [15] was “inactive” throughout.
`CN1C[C@@H]2C[C@H]1CN2c1cc2c(cc1F)c(=O)c(C(=O)O)cn2C1CC1`: the result in [1], in test [5], in test [9], in [11], in test [14] and in test [16] was inactive. For the same molecule, the Potency is 7.5 µM (active) in [2], 9.44 µM (active) in test [3] and 11.9 µM (active) in test [4]. In addition, the Potency result in test [6], in test [7], in test [8], in test [12], in [13] and in [15] was “inactive” throughout.
As for `CN(C)CCCO[C@@H]1[C@H]2OC(C)(C)O[C@H]2O[C@@H]1C(O)CO` (stereo not given in full), the molecule was classed as inactive in [1], in test [5], in test [9], in [11], in [14] and in [16]. Also, the Potency result in test [2], in [3], in [4], in [6], in [8] and in test [12] was “inactive” in each case. The Potency entry in test [13] and in test [15] was “inactive” in each case.
In the case of `C/C=C(\C)C(=O)OCCc1ccccc1`, the molecule was called inactive in test [1], in test [5], in [9], in test [11] and in test [16]. Also, the Potency result in [2], in [3], in [4], in test [6], in [7] and in test [8] was “inactive” throughout. For the same molecule, in test [15], the Potency entry was “inactive”.
As for `C=CC(=O)CCCCC`, the result in test [1], in test [5], in [9] and in [16] was inactive. For the same molecule, the Potency entry in test [2], in test [3], in test [4], in test [6], in test [7] and in [8] was “inactive” each time. Besides, in test [15], the Potency result is “inactive”.
